“And” between values parts separate entries of the source, which are not always exact repeats. Identical values can stand only once. More than one record can exist for a structure, and the calls need not agree. The source made the active and inactive calls. The call rests on the fitted dose curve.
The compounds below were run against Androgen receptor (Homo sapiens) (UniProt P10275) (assay: qHTS assay to identify small molecule agonists of the androgen receptor (AR) signaling pathway in the presence of an antagonist (AID 1259381; further: nearly all actives have a fitted effect of over 15% in size)). Settings: MDA-kb2 MMTV-luciferase, AR agonist + nilutamide, 16 h; series mostly up to 92.4 µM; activation: at the top concentration.
Chain of Androgen receptor (Homo sapiens) (P10275 whole entry, looked up): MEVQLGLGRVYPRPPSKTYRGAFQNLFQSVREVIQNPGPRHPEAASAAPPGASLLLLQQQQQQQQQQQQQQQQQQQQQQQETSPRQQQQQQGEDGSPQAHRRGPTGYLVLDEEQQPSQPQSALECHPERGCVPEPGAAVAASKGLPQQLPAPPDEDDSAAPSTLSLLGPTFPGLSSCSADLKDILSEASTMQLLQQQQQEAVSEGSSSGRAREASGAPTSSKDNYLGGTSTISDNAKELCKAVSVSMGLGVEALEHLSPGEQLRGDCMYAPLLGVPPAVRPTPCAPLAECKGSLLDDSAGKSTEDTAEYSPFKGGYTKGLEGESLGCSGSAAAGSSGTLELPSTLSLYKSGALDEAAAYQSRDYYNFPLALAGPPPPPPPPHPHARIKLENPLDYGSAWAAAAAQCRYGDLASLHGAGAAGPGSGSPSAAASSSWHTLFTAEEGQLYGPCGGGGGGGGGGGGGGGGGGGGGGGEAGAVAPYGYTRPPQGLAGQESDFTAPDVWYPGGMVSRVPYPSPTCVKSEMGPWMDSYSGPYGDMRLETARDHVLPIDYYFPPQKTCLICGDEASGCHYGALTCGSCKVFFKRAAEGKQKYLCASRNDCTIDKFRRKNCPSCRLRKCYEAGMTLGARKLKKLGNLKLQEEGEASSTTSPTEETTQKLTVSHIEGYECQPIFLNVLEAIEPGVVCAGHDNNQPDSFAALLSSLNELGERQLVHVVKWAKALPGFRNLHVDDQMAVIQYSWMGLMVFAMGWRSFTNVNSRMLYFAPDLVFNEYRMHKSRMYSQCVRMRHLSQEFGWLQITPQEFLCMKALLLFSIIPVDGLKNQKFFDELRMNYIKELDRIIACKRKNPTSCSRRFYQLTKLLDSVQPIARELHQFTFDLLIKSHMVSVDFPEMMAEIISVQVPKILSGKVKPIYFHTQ
From the text: National Center for Advancing Translational Sciences [NCATS] NIH Chemical Genomics Center [NCGC] U.S. Environmental Protection Agency [EPA] National Institutes of Environmental Health Sciences [NIEHS] National Toxicology Program [NTP] Assay overview: Androgen receptor (AR) is an important member of nuclear receptor family. Its signaling plays a critical role in AR-dependent prostate cancer and other androgen related diseases. Considerable attention has been given in the past decades to develop methods to study and screen for the environmental chemicals that have the potential to interfere with metabolic homeostasis, reproduction, developmental and behavioral functions. Therefore AR binding assay for screening against androgen agonists and antagonists can be used to identify potential endocrine disruptors. MDA-kb2 cells (from ATCC, deposited by Wilson et al.) are human breast carcinoma cells that were stably transfected with a luciferase reporter gene under control of the MMTV promoter that contains response elements for both androgen receptor (AR) and glucocorticoid receptor (GR). This particular screening for measuring luciferase reporter gene activity using MDA-kb2 cells against Tox21 10K library compounds is a confirmation study on agonist mode screening in the presence of AR-antagonist compound (Nilutamide) at 3.0uM final concentration.
Assay Protocol Summary: MDA-kb2 cells (cells cultured without CO2) were dispensed at 3,000 cells/well in 4uL of culture medium into white wall/solid-bottom 1536-well plates (Corning Life Sciences, Corning, NY) using a Multidrop Combi (Thermo Fisher Scientific Inc., Waltham, MA) dispenser. The assay plates were incubated at 37C and 0% CO2 for 5hr. One uL of 3.0uM (final concentration) Nilutamide or assay buffer was added using two separate tips of Flying Reagent Dispenser (FRD, Aurora Discovery, San Diego, CA). Then 23nL of compounds dissolved in DMSO at 15 concentrations and positive controls were transferred to the assay plates using a Pintool station (Wako, San Diego, CA). The assay plates were incubated at 37C and 0% CO2 for 16hr. For luciferase read, 4uL/well ONE-Glo reagent (Promega Corporation, Madison, WI) was added to each well of the assay plates using FRD. After 30min incubation at room temperature, the luminescence signal was measured using a ViewLux plate reader (PerkinElmer, Shelton, CT).
For O=[N+]([O-])c1ccc2ccc3cccc4ccc1c2c34, the “activation” value was 2.94% (inactive).
For CC(O)C#N (stereo not given), the “activation” value was -2.15% (inactive).
c1cc[c]([Sb]([c]2ccccc2)[c]2ccccc2)cc1 was tested, and the “activation” value was -3.14% (inactive).
For Cc1cccc(OP(=O)(Oc2cccc(C)c2)Oc2cccc(C)c2)c1, the “activation” value was -1.97% (inactive).
With CC(C)CBr the Potency was 0.386 µM (active).
For ClC1=C(Cl)[C@]2(Cl)[C@@H]3[C@@H](Cl)[C@@H](Cl)C[C@@H]3[C@@]1(Cl)C2(Cl)Cl, the “activation” value was -0.195% (inactive).
For Oc1c(Br)c(Br)c(Br)c(Br)c1Br, the “activation” value was -10.3% (inactive).
ClC1=C(Cl)[C@]2(Cl)[C@@H]3[C@@H](Cl)[C@H](Cl)C[C@@H]3[C@@]1(Cl)C2(Cl)Cl was tested, and the “activation” value was 11.7% (inactive).
With CC(C)N1C(=O)N(c2ccccc2)CSC1=NC(C)(C)C the “activation” value was -8% (inactive).
With N#Cc1ccccc1N the “activation” value was -0.344% (inactive).
With O=C(CCl)Nc1ccccc1 the “activation” value was -11.1% (inactive).
With C=CC(=O)OCC(COC(=O)C=C)(COC(=O)C=C)COC(=O)C=C the “activation” value was -11.5% (inactive).
With CCOC(=O)CC(=O)CCl the “activation” value was -2.03% (inactive).
CCC(C)c1cc([N+](=O)[O-])cc([N+](=O)[O-])c1OC(=O)C=C(C)C (stereo not given) was tested, and the “activation” value was -9.64% (inactive).
In the case of O=C(Cl)c1ccc(Cl)cc1, the “activation” value is reported as -0.13% (inactive).
For CCCCCCCCCCCCCCCCCCn1cc[n+](C)c1, the “activation” value was -10.2% (inactive).
In the case of CC[C@H]1C[C@@H]2C[C@H]3c4[nH]c5ccc(OC)cc5c4CCN(C2)[C@@H]13, the “activation” value is reported as 1.82% (inactive).
With C[C@]12CC[C@H](O)C[C@H]1CC[C@@H]1[C@@H]2C[C@@H](O)[C@]2(C)[C@@H](C3=CC(=O)OC3)CC[C@]12O the Potency was 2.73 µM (active).
For C[C@H]1O[C@@H](O[C@H]2[C@@H](O)C[C@H](O[C@H]3[C@@H](O)C[C@H](O[C@H]4CC[C@@]5(C)[C@H](CC[C@@H]6[C@@H]5CC[C@]5(C)[C@@H](C7=CC(=O)OC7)CC[C@]65O)C4)O[C@@H]3C)O[C@@H]2C)C[C@H](O)[C@@H]1O, the Potency was “inactive and 237 nM (active)”.
For O=[N+]([O-])c1cc([N+](=O)[O-])c2ccccc2c1, the “activation” value was -3.08% (inactive).
With CCCCOCN(C(=O)CCl)c1c(CC)cccc1CC the “activation” value was -4.76% (inactive).
With C[C@@H]1CC[C@@]2(OC1)O[C@H]1[C@@H](O)[C@H]3[C@@H]4CC[C@H]5C[C@@H](O[C@@H]6O[C@H](CO)[C@H](O[C@@H]7O[C@H](CO)[C@@H](O)[C@H](O[C@@H]8OC[C@@H](O)[C@H](O)[C@H]8O)[C@H]7O[C@@H]7O[C@H](CO)[C@@H](O)[C@H](O[C@@H]8O[C@H](CO)[C@@H](O)[C@H](O)[C@H]8O)[C@H]7O)[C@H](O)[C@H]6O)[C@H](O)C[C@]5(C)[C@H]4CC[C@]3(C)[C@H]1[C@@H]2C the “activation” value was -10.7% (inactive).
With S=C=Nc1cccc2ccccc12 the “activation” value was -1.86% (inactive).
In the case of COP(N)(=S)OC, the “activation” value is reported as 11.3% (inactive).
For c1ccc2cc3c(cc2c1)-c1cccc2cccc-3c12, the “activation” value was 6.05% (inactive).
CCOP(=S)(OCC)SCS(=O)(=O)C(C)(C)C was tested, and the “activation” value was -2.47% (inactive).
For CCSC(C)CC1CC(=O)C(/C(CC)=N/OC/C=C/Cl)=C(O)C1 (stereo not given), the “activation” value was 5.93% [at 42.5 µM] (inactive).
In the case of CN(CCCC(O)c1cccnc1)N=O (stereo not given), the “activation” value is reported as 2.48% (inactive).
With COC(=O)N(C(=O)N1COC2(C(=O)OC)Cc3cc(Cl)ccc3C2=N1)c1ccc(OC(F)(F)F)cc1 (stereo not given) the “activation” value was 7.36% [at 42.5 µM] (inactive).
With [Cl][Sn]([c]1ccccc1)([c]1ccccc1)[c]1ccccc1 the activation was -10.8% [at 19 µM] (inactive).
With NC(=O)CCl the “activation” value was 1.52% (inactive).
For Cc1ccc(C(=O)Cl)cc1, the “activation” value was 11.8% (inactive).
In the case of Nc1c(Oc2ccccc2)cc(O)c2c1C(=O)c1ccccc1C2=O, the “activation” value is reported as 7.75% [at 42.5 µM] (inactive).
For CC(=O)/C=C/c1ccc2c(c1)OCO2, the “activation” value was -8.02% (inactive).
For CCC(C)c1cc(C(C)(C)C)cc(-n2nc3ccccc3n2)c1O (stereo not given), the “activation” value was 0.0588% [at 42.5 µM] (inactive).
In the case of CNC(C)Cc1ccc2c(c1)OCO2 (stereo not given), the “activation” value is reported as -0.994% (inactive).
O=[N+]([O-])c1cc(Cl)ccc1Cl was tested, and the “activation” value was -0.645% (inactive).
N#CCCO was tested, and the “activation” value was -0.011% (inactive).
In the case of N#Cc1ccc(O)cc1, the “activation” value is reported as 7.82% (inactive).
For N#CCCSCCC#N, the “activation” value was -1.45% (inactive).
On the % scale 0 is the no-effect control and ±100 the full control effect; potency means the concentration at half of the fitted maximal effect.
